# Assay results taken from PubChem BioAssay (Tox21).
# Where “and” joins values, the source holds several entries; their conditions need not be identical. Equal entries are not always repeated. Records with an inconclusive call do not appear. A call without a number means that no potency is given here. Some structures have more than one record in an assay (separate samples or runs), and their calls can disagree. Calls of active or inactive are those of the source. The call rests on the fitted dose curve; in most records, active means well fitted cell-killing curve with a large enough effect in the repeat runs; inconclusive means weak or mixed curves; inactive means flat fitted curve, though single readings scatter.
# Experiment: qHTS RealTime-Glo MT Cell Viability Assay in HepG2 cells - 16 hour (AID 1224885); further: nearly all actives have a fitted effect of over 50% in size
# Details: RealTime-Glo luminescence; series mostly up to 76.8 µM
# Description: U.S. Tox21 Program National Center for Advancing Translational Sciences [NCATS] NIH Chemical Genomics Center [NCGC] U.S. Environmental Protection Agency [EPA] National Institutes of Environmental Health Sciences [NIEHS] National Toxicology Program [NTP] U.S. Food and Drug Administration [FDA] Tox21 Assay Overview: Measure of cell viability is critical in the cell-base assay. Analysis of cell viability is necessary for the characterization of cell responses to cytotoxic drugs and environmental stress. A RealTime-Glo MT Cell Viability Assay to monitor cell viability in real time of continues cell culture during 40 hours of compound treatment was used to screen Tox21 10K library compounds in HepG2 cells. The RealTime-Glo MT Cell Viability Assay is a nonlytic, homogeneous, bioluminescent method to measure cell viability in real time using a simple, plate-based method. The assay involves adding NanoLuc luciferase and a cell-permeant prosubstrate to cells in culture. Viable cells reduce the proprietary prosubstrate to generate a substrate for NanoLuc luciferase. This substrate diffuses from cells into the surrounding culture medium, where it is rapidly used by the NanoLuc Enzyme to produce a luminescent signal. The signal correlates with the number of viable cells, making the assay well suited for cytotoxicity studies.
# Tox21 Assay Protocol Summary: The mixture of HepG2 cell suspension and reagents were dispensed at 600cells/6 ul/well in 1536-well tissue culture treated black solid bottom plates using a Multidrop dispenser. After the assay plates were incubated at a 37 C/5% CO2 incubator for 5 hours, 23 nL of compounds dissolved in DMSO, positive and negative controls was transferred to the assay plate by a pintool work station. The plates were incubated at 37 C for 40 hours. The luminescence intensity were measured at 0h, 8h, 16h, 24h, 32h and 40h time points using ViewLux plate reader during compound treatment.
# Potency means the concentration at half of the fitted maximal effect.
row,SMILES,Potency
1,COc1ccc([N+](=O)[O-])cc1O,inactive
2,O=C(O)C1C2CCC(O2)C1C(=O)O (stereo not given),inactive
3,CC(C)(COCC1CO1)COCC1CO1 (stereo not given),inactive
4,O=C(NC(=O)c1c(F)cccc1F)Nc1cc(Cl)c(OC(F)(F)C(F)F)c(Cl)c1,inactive
5,CN(C)[C@@H]1C(=O)C(C(N)=O)=C(O)[C@@]2(O)C(=O)C3=C(O)c4c(O)ccc(Cl)c4[C@@](C)(O)[C@H]3C[C@@H]12,inactive
6,C1CCC2CCCCC2C1 (stereo not given),inactive
7,Cn1[nH]nnc1=S,inactive
8,CC(C)Oc1cccc(NC(=O)c2ccccc2C(F)(F)F)c1,inactive
9,CC(C)OS(C)(=O)=O,inactive
10,C=COCCCl,inactive
11,COP(N)(=S)OC,inactive
12,SCc1ccco1,inactive
13,O=[N+]([O-])c1cc(Cl)ccc1Cl,inactive
14,CCOC(=O)OC1=C(c2cc(C)ccc2C)C(=O)NC12CCC(OC)CC2 (stereo not given),inactive
15,N#C/C=C/c1ccccc1,inactive
16,COC12CC[C@@]3(C[C@@H]1C(C)(O)C(C)(C)C)[C@H]1Cc4ccc(O)c5c4[C@@]3(CCN1CC1CC1)[C@H]2O5 (stereo not given in full),43.4 µM (active)
17,CC(=O)c1ccc(-c2ccccc2)cc1,inactive
18,CC(=O)O[C@H]1CC[C@@]2(C)C(=CC[C@@H]3[C@@H]2CC[C@]2(C)C(=O)CC[C@@H]32)C1,inactive
19,Cc1c(Cl)c(=O)oc2cc(OP(=O)(OCCCl)OCCCl)ccc12,inactive
20,Oc1ccc(I)cc1,inactive

row,SMILES,Potency
1,O=C(O)c1cc[c]([Hg][Cl])cc1,30.9 µM (active)
2,N#CCCO,inactive
3,COC[C@H](C)N(C(=O)CCl)c1c(C)csc1C,inactive
4,O=c1[nH]c2ccccc2n1C1CCN(CCCC(c2ccc(F)cc2)c2ccc(F)cc2)CC1,49 µM (active) and inactive
5,CC(=[OH+])/C=C(/C)[O-].CC(=[OH+])/C=C(\C)[O-].CC(=[OH+])/C=C(\C)[O-].[Al],inactive
6,C[C@@H]1CC[C@@]2(OC1)O[C@H]1[C@@H](O)[C@H]3[C@@H]4CC[C@H]5C[C@@H](O[C@@H]6O[C@H](CO)[C@H](O[C@@H]7O[C@H](CO)[C@@H](O)[C@H](O[C@@H]8OC[C@@H](O)[C@H](O)[C@H]8O)[C@H]7O[C@@H]7O[C@H](CO)[C@@H](O)[C@H](O[C@@H]8O[C@H](CO)[C@@H](O)[C@H](O)[C@H]8O)[C@H]7O)[C@H](O)[C@H]6O)[C@H](O)C[C@]5(C)[C@H]4CC[C@]3(C)[C@H]1[C@@H]2C,18.4 µM (active)
7,c1ccc2c(c1)OCC(C1=NCCN1)O2 (stereo not given),inactive
8,C=CC(=O)OCC(COC(=O)C=C)(COC(=O)C=C)COC(=O)C=C,4.9 µM (active)
9,C[C@]12CC[C@H]3[C@@H](CCC4=CC(=O)CC[C@@]43C)[C@@H]1CC[C@@H]2O,inactive
10,CCCN(CCC)CCc1c[nH]c2ccccc12,inactive
11,C[C@@H](Oc1ccc(Cl)cc1Cl)C(=O)O,inactive
12,CCN,inactive
13,CC(C)CCCCCOC(=O)c1ccccc1C(=O)OCCCCCC(C)C,inactive
14,Nc1ccccc1C(=O)OC/C=C/c1ccccc1,inactive
15,C=CCOC(N)=O,inactive
16,N#CNC#N,inactive
17,CC(C)CBr,inactive
18,C[C@]12Cc3nonc3C[C@@H]1CC[C@@H]1[C@@H]2CC[C@@]2(C)[C@H]1CC[C@]2(C)O,inactive
19,CN(C)C(=S)S,inactive and 15.5 µM (active)
20,Nc1ccc(Sc2ccc(N)cc2)cc1,inactive
